System: Plasmodium falciparum
Assay: GSK_TCMDC: Inhibition of Plasmodium falciparum 3D7 in whole red blood cells, using parasite LDH activity as an index of growth. Test compounds present at 2uM
Assay type: functional

SMILES	Inhibition
Nc1ncc(-c2cccc(F)c2)cc1-c1nc2cc(F)ccc2[nH]1.O=C(O)C(F)(F)F	100%
COc1cccc(C(=O)Nc2ccc(Nc3nc(C)cc(N4CCCCC4)n3)cc2)c1OC	92%
N#Cc1ccc(NC(=O)c2ccc(C(=O)NCCCCN3CCC(c4ccc5c(c4OCCOC4CCCCO4)CCCC5)CC3)cc2)cc1 (configuration not stated)	99%
Cn1c(NCc2cc(F)cc3c2OCOC3)nc2cc(Nc3ccnc(Nc4cccc(CS(C)(=O)=O)c4)n3)ccc21	100%
Cl.O=c1cc(NCCCNCc2cc3ccc(Br)cc3s2)[nH]c2ccccc12	92%
COc1ccc(C23Oc4cc(OC)cc(OC)c4C2(O)C2(CC3c3ccccc3)SCCCS2)cc1 (configuration not stated)	96%
Cc1cccc2nc(O)c([N+](=O)[O-])c(O)c12	95%
COc1ccc(NC(=O)/C=C/c2ccccc2Cl)cc1OCCN1CCC(NCc2cccnc2)CC1	100%
CC(=O)c1cccc(NC(=O)NC2CCN(CCCCCNC(=O)/C=C/c3ccc(Cl)c(Cl)c3)CC2)c1	94%
CN1CCCN(Cc2cccc(-c3ccc(NS(=O)(=O)c4cccc5cccnc45)cc3)c2)CC1.O=C(O)C(F)(F)F	100%
COc1ccc2c(=NN=Cc3cccc(C)n3)cc(-c3ccccc3)[nH]c2c1	97%
Cc1ccc2[nH]c(C)cc(=NN=Cc3ccc(Cl)cc3)c2c1	100%
O=C(CCc1c[nH]cn1)Nc1ccc(-c2ccc(-c3nc4cc(F)ccc4[nH]3)cc2)cc1	99%
O=S(=O)(Nc1cccc(CCN2CCCCC2CCN2CCCC2)c1)c1ccc(-c2ccccc2)cc1 (configuration not stated)	99%
Cc1cc(C(=O)Nc2ccc3c(c2)CCN3C2CCN(Cc3cccc(F)c3F)C2)no1 (configuration not stated)	95%
Cl.O=C(Nc1ccc(NC2=NCCN2)cc1)c1ccc(C(=O)Nc2ccc(NC3=NCCN3)cc2)cc1	91%
CCOc1cccc(C(=O)Nc2cccc(CN3CCCN(Cc4ccc(O)cc4)CC3)c2)c1.O=C(O)C(F)(F)F	91%
Cl.Cl.N=C(N)c1ccc(-c2cc(-c3cccc(C(=N)N)c3)on2)cc1	96%
O=C(C=Cc1ccc(Cl)c(Cl)c1)NCCCCCN1CCC(CCCNC(=O)c2ccc3c(c2)OCO3)CC1	98%
O=C(Nc1ccc(Cl)cc1)N[C@H]1CCN(CCCCCNC(=O)C2CC2c2ccc(Cl)c(Cl)c2)C1 (some centres not stated)	96%
CCCCCCN1CCCN(Cc2ccc(C(=O)Nc3cccc(CC)c3)cc2)CC1.O=C(O)C(F)(F)F	85%
CC(C)Cn1cc(C2CCN(CCN3CCC(CNC(=O)c4ccc(NC(=O)c5ccc(Cl)cc5)cc4)CC3)CC2)c2ccccc21	100%
N#CN1CC[C@H](CS(=O)(=O)c2cccc(Br)c2)C1	88%
Cc1nnsc1C(=O)Nc1cccc(-c2cccc(-c3nc4cc(F)ccc4[nH]3)c2)c1	100%
Cc1cc(NC(=O)Nc2cccc(N(C)C)c2)c2ccccc2n1	97%
CCOCCCNc1nc2cc(OC)c(OC)cc2c2nc(-c3ccccc3)nn12	96%
O=S(=O)(Nc1cccc(CCN2CCC(N3CCCCC3)CC2)c1)c1ccc(Oc2ccccc2)cc1	100%

From ChEMBL document CHEMBL1157539, “Thousands of chemical starting points for antimalarial lead identification” (Nature, 2010)
